Source: PubChem BioAssay (EPA / NIEHS)
“And” between values parts separate entries of the source, which are not always exact repeats. Equal values may be shown once. Inconclusive results are not listed. Where a structure was tested more than once in an assay, its records may differ in their call. The source made the active and inactive calls. How the source made its calls, unless noted: active means hit-call score of the fitted dose curve at least 0.9, where 1 is the maximum; inactive means score below 0.9.

What was measured:
[1] = target: Glucocorticoid receptor (Homo sapiens) (UniProt P04150); test: ATG_GR_TRANS: Attagene TRANS-FACTORIAL HepG2 Assay for human Glucocorticoid Receptor (GR) (AID 2282978; active means hit-call score of the fitted dose curve at least 0.9, where 1 is the maximum;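 further: activators score as hits since higher reporter transcript over DMSO is fitted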); conditions: HepG2 Attagene TRANS GR reporter, mRNA transcription
Procedure, shortened: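 After 24 h incubation with test chemical, transfected HepG2 cells were lysed for RNA; reporter cDNA was amplified, FAM-labelled, HpaI-digested and sized on a capillary analyser. Signal gain relative to DMSO was scored.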

[2] = target: Oxysterols receptor LXR-alpha (Homo sapiens) (UniProt Q13133); test: ATG_LXRa_TRANS: Attagene TRANS-FACTORIAL HepG2 Assay for human Liver X Receptor alpha (LXRa) (AID 2282980; active means hit-call score of the fitted dose curve at least 0.9, where 1 is the maximum); conditions: HepG2 Attagene TRANS reporter, LXRa transactivation
Procedure, shortened: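 In this multiplexed TRANS system, compounds act on HepG2 cells carrying GAL4-UAS reporter units and a receptor-GAL4 fusion for 24 h. Induced reporter RNA is amplified, fluorescently labelled and sized by capillary electrophoresis, with DMSO as baseline.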

[3] = target: Hepatocyte nuclear factor 4-alpha (Homo sapiens) (UniProt P41235); test: ATG_HNF4a_TRANS: Attagene TRANS-FACTORIAL HepG2 Assay for human Hepatocyte Nuclear Factor 4 alpha (HNF4a) (AID 2282982; active means hit-call score of the fitted dose curve at least 0.9, where 1 is the maximum); conditions: HepG2 HNF4a transactivation reporter, mRNA readout
Procedure, shortened: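 Cells used were human HepG2, transiently carrying GAL4-UAS reporter units read out against exogenous NR-GAL4 chimeras. Reporter transcript levels after 24 h dosing were quantified by fluorescent RT-PCR and capillary electrophoresis.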

[4] = ATG_M_32_TRANS: Attagene TRANS-FACTORIAL HepG2 Assay for M32 Transcription Factor (Internal Marker) (AID 2282984; active means hit-call score of the fitted dose curve at least 0.9, where 1 is the maximum;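 further: transcript level of a background control reporter unit measured by RT-PCR and capillary electrophoresis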); conditions: HepG2 Attagene TRANS M32 internal marker reporter
Procedure, shortened: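 Human hepatoma HepG2, transient MRTU transfection, 24 h treatment. RNA → RT-PCR → fluorescent primer extension → HpaI digest (2 h, 37 C) → CE. Positive-direction fit vs DMSO.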

[5] = target: Nuclear receptor subfamily 4 group A member 2 (Homo sapiens) (UniProt P43354); test: ATG_NURR1_TRANS: Attagene TRANS-FACTORIAL HepG2 Assay for human Nuclear Receptor Related Protein 1 (NURR1) (AID 2282985; active means hit-call score of the fitted dose curve at least 0.9, where 1 is the maximum); conditions: HepG2 Attagene TRANS reporter, mRNA readout
Procedure, shortened: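 After 24 h chemical dosing, total RNA from transiently transfected HepG2 cells was reverse-transcribed and reporter cDNA PCR-amplified, FAM-labelled and analysed by capillary electrophoresis. Activity fitted in positive direction, DMSO as negative control.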

[6] = target: Transcriptional activator Myb (Homo sapiens) (UniProt P10242); test: ATG_Myb_CIS: Attagene CIS-FACTORIAL HepG2 Assay for human Myeloblastosis (Myb) Proto-Oncogene Transcription Factor (AID 2282986); conditions: HepG2 Attagene CIS-FACTORIAL Myb reporter transcription; actives raise or lower the signal
Procedure, shortened: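 After 24 h of compound dosing, total RNA from transfected HepG2 cells is reverse-transcribed and the reporter sequences amplified, labeled and separated by capillary electrophoresis. Values come from bidirectional fitting against DMSO.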

[7] = target: Nuclear respiratory factor 1 (Homo sapiens) (UniProt Q16656); test: ATG_NRF1_CIS: Attagene CIS-FACTORIAL HepG2 Assay for human Nuclear Respiratory Factor 1 (NRF1) Orphan Gene (AID 2282987); conditions: HepG2 NRF1 cis-element reporter, Attagene multiplex; actives raise or lower the signal
Procedure, shortened: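 Measured: fluorescent reporter-specific RT-PCR products from transfected HepG2 cells, separated by capillary electrophoresis. Exposure lasted 24 h. Analysis used bidirectional curve fitting with DMSO as negative control.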

[8] = ATG_NFI_CIS: Attagene CIS-FACTORIAL HepG2 Assay for human Nuclear Factor I (NFI) (AID 2282989); conditions: HepG2 cis-regulatory reporter, NFI response element transcription; actives raise or lower the signal
Procedure, shortened: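 Reporter transcription driven by endogenous transcription factors in HepG2 cells; 24 h treatment. Quantitation by labelled RT-PCR fragments on capillary electrophoresis, gain- or loss-of-signal relative to DMSO.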

[9] = target: Myc proto-oncogene protein (Homo sapiens) (UniProt P01106); test: ATG_Myc_CIS: Attagene CIS-FACTORIAL HepG2 Assay for human Myelocytomatosis (Myc) Proto-Oncogene Transcription Factor (AID 2282990); conditions: HepG2, Attagene cis-reporter transcription factor activity; actives raise or lower the signal
Procedure, shortened: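 HepG2 cells transiently transfected with multiple cis-promoter-driven reporter transcription units, so endogenous TF activity is read. After 24 h compound exposure, reporter mRNA was quantified by RT-PCR, 6-FAM labelling, HpaI digestion and capillary electrophoresis; bidirectional fit versus DMSO.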

[10] = ATG_NRF2_ARE_CIS: Attagene CIS-FACTORIAL HepG2 Assay for human Nuclear Factor Erythroid 2 Related Factor 2 (NFR2) response to Antioxidant Response Elements (ARE) (AID 2282992); conditions: HepG2 Attagene ARE/NRF2 reporter, transcription factor activity; actives raise or lower the signal
Procedure, shortened: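 Transient MRTU transfection of HepG2; 24 h compound exposure; TriZol RNA, RT with oligo(dT), PCR, 6-FAM primer extension, HpaI cut, CE. Bidirectional fit vs DMSO.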

[11] = ATG_Oct_MLP_CIS: Attagene CIS-FACTORIAL HepG2 Assay for human Octamer-Binding Transcription Factor (Oct) (AID 2282993); conditions: HepG2 Attagene cis-factorial Oct reporter, mRNA; actives raise or lower the signal
Procedure, shortened: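 Transfected HepG2 cells, 24 h treatment. Reporter mRNA quantified by RT-PCR–capillary electrophoresis; bidirectional fitting against DMSO.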

[12] = target: Cellular tumor antigen p53 (Homo sapiens) (UniProt P04637); test: ATG_p53_CIS: Attagene CIS-FACTORIAL HepG2 Assay for human p53 Transcription Factor (AID 2282994); conditions: HepG2 p53 cis-element reporter, Attagene mRNA; actives raise or lower the signal
Procedure, shortened: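 HepG2, transient MRTU transfection (cis promoter elements, endogenous TFs); 24 h dosing; RNA isolation, RT-PCR, 6-FAM primer extension, HpaI digest, CE fluorescence; bidirectional fit vs DMSO.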

[13] = BSK_3C_uPAR: BioMAP Diversity Plus: 3C Assay for Urokinase-type plasminogen activator receptor (uPAR) Biomarker Activity (AID 2282998); conditions: BioMAP 3C HUVEC, uPAR biomarker ELISA; actives raise or lower the signal
Procedure, shortened: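 Readout: ELISA for surface uPAR. System: human umbilical vein endothelial primary cells, 24 h after chemical exposure. Analysis: bidirectional fit, DMSO baseline.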

[14] = BSK_3C_VCAM1: BioMAP Diversity Plus: 3C Assay for Vascular cell adhesion molecule 1 (VCAM1) Biomarker Activity (AID 2282999); conditions: BioMAP 3C HUVEC, VCAM1 ELISA, cytokine-stimulated; actives raise or lower the signal
Procedure, shortened: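 Human umbilical vein endothelial cells were dosed with compound for 24 h, after which cell-surface VCAM-1 was quantified by ELISA. Bidirectional curve fitting used DMSO as negative control and activity baseline.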

[15] = BSK_4H_Eotaxin3: BioMAP Diversity Plus: 4H Assay for Eotaxin 3 Biomarker Activity (AID 2283000); conditions: primary human endothelial cells (HUVEC); actives raise or lower the signal
Procedure, shortened: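 ELISA quantitation of CCL26 (Eotaxin-3) protein from chemically dosed human vascular endothelial cells at 24 h; increases and decreases both scored relative to DMSO-treated baseline.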

[16] = ATG_M_06_TRANS: Attagene TRANS-FACTORIAL HepG2 Assay for M06 Transcription Factor (Internal Marker) (AID 2282983; active means hit-call score of the fitted dose curve at least 0.9, where 1 is the maximum); conditions: HepG2 Attagene TRANS M06 internal marker reporter
Procedure, shortened: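 Internal-marker background readout from a multiplexed TRANS reporter system in HepG2; 24 h dosing; mRNA induction quantified by RT-PCR plus capillary electrophoresis fluorescence; DMSO as negative control and baseline.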

[17] = ATG_NF_kB_CIS: Attagene CIS-FACTORIAL HepG2 Assay for human Nuclear Factor Kappa B (NF-kB) (AID 2282991); conditions: HepG2 Attagene cis-factorial NF-kB reporter mRNA; actives raise or lower the signal
Procedure, shortened: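 Fluorescence of labelled RT-PCR products separated by capillary electrophoresis gives reporter mRNA levels from transfected HepG2 cells exposed 24 h; values are fitted in both directions relative to DMSO.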

[18] = target: Bile acid receptor (Homo sapiens) (UniProt Q96RI1); test: ATG_FXR_TRANS: Attagene TRANS-FACTORIAL HepG2 Assay for Farnesoid X Receptor (FXR) (AID 2282979; active means hit-call score of the fitted dose curve at least 0.9, where 1 is the maximum;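 further: hits raise reporter mRNA above DMSO so AC50 marks FXR activation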); conditions: HepG2 Attagene TRANS FXR-GAL4 reporter transcription
Procedure, shortened: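 After 24 h chemical treatment of transfected HepG2 cells, GAL4-UAS reporter transcripts driven by an exogenous FXR-GAL4 fusion were measured by RT-PCR and capillary electrophoresis. Increases over DMSO were fitted.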

[19] = BSK_3C_TissueFactor: BioMAP Diversity Plus: 3C Assay for Tissue Factor Biomarker Activity (AID 2282997); conditions: BioMAP 3C HUVEC, tissue factor biomarker readout; actives raise or lower the signal
Procedure, shortened: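 Endothelial monolayers (human umbilical vein, primary) are dosed, incubated 24 h, and assayed for Tissue Factor by ELISA; DMSO serves as negative control for bidirectional fitting.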

Measured: AC50

Oxysterols receptor LXR-alpha (Homo sapiens), sequence (Q13133 whole entry, looked up, the tested form may be a part): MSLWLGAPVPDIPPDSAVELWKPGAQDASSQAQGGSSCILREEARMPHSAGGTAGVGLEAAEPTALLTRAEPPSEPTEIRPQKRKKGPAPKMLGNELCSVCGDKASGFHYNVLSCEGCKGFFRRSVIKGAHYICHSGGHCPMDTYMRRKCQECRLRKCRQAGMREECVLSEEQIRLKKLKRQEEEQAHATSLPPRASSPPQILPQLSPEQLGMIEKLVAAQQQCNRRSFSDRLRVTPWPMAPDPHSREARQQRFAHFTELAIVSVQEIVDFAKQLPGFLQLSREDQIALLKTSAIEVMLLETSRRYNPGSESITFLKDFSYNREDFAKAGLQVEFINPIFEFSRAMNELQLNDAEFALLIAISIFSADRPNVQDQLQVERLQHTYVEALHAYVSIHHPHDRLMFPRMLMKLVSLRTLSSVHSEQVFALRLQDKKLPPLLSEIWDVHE
Glucocorticoid receptor (Homo sapiens), sequence (P04150 whole entry, looked up): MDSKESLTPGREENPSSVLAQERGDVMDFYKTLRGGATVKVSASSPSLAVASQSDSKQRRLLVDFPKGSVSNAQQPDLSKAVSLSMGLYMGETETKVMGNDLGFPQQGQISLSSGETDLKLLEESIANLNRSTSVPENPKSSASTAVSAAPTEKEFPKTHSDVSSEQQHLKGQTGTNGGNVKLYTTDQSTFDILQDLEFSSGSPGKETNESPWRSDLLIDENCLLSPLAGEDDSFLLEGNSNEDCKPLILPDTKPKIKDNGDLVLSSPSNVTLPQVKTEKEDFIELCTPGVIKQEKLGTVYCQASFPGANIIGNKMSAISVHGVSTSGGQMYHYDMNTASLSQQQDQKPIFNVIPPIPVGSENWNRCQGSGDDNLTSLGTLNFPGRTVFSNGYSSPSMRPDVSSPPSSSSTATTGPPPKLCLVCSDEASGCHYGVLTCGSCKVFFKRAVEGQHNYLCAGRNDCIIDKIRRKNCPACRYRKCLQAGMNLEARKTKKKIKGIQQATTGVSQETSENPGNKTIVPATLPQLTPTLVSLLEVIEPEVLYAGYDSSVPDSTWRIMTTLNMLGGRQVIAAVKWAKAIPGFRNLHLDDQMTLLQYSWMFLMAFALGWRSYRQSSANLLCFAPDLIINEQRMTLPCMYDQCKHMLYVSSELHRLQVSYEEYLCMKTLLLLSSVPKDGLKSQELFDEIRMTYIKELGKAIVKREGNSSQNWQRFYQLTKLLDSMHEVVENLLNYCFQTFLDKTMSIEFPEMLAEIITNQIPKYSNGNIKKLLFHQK
Nuclear respiratory factor 1 (Homo sapiens), sequence (Q16656 whole entry, looked up): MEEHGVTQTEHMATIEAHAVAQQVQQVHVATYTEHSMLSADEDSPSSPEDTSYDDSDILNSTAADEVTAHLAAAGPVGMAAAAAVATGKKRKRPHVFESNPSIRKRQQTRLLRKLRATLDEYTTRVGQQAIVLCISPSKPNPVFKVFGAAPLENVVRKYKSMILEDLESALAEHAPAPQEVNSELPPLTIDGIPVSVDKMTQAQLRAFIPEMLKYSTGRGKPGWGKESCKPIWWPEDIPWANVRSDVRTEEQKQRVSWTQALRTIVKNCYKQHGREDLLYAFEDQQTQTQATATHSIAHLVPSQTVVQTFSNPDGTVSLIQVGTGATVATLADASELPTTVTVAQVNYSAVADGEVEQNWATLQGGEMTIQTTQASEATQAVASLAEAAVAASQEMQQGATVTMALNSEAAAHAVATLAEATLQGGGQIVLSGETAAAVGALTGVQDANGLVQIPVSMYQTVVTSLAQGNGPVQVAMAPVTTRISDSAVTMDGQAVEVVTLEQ
Bile acid receptor (Homo sapiens), sequence (Q96RI1 whole entry, looked up, the tested form may be a part): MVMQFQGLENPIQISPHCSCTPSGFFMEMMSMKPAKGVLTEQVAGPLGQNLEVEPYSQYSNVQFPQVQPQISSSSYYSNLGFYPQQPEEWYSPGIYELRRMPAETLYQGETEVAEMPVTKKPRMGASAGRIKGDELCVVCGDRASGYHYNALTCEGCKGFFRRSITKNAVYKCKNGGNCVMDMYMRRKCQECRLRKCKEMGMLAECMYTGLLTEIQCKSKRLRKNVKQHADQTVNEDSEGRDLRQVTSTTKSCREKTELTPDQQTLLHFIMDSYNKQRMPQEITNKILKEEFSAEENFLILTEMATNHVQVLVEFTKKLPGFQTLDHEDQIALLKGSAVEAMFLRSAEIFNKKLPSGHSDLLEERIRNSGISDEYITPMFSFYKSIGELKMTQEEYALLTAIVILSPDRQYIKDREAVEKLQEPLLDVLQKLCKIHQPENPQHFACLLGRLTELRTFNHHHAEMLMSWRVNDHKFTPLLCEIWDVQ
Hepatocyte nuclear factor 4-alpha (Homo sapiens), sequence (P41235 whole entry, looked up, the tested form may be a part): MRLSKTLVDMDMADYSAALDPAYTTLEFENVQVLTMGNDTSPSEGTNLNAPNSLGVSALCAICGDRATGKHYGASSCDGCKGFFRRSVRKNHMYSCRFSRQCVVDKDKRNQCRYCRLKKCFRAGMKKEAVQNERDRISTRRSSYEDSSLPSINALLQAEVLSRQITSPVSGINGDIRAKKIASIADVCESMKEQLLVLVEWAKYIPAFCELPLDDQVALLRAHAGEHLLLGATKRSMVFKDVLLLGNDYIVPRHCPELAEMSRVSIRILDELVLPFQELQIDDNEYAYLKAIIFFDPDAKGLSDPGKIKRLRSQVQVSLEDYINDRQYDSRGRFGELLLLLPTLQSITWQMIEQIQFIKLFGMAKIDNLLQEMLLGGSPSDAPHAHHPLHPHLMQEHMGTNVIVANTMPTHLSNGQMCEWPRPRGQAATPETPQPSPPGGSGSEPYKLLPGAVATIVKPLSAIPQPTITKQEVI
Myc proto-oncogene protein (Homo sapiens), sequence (P01106 whole entry, looked up): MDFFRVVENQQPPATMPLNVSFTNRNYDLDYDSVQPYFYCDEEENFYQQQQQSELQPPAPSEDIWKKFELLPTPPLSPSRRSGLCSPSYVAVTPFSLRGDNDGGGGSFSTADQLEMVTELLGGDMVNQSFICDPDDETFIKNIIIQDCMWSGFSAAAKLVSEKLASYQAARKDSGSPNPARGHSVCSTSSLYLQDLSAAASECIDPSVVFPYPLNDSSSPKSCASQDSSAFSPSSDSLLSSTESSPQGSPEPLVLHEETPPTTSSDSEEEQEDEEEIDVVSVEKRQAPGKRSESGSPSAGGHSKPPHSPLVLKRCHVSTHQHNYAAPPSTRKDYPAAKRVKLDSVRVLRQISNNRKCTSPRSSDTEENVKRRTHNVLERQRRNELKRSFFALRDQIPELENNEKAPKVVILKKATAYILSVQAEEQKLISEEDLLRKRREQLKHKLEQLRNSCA
Nuclear receptor subfamily 4 group A member 2 (Homo sapiens), sequence (P43354 whole entry, looked up): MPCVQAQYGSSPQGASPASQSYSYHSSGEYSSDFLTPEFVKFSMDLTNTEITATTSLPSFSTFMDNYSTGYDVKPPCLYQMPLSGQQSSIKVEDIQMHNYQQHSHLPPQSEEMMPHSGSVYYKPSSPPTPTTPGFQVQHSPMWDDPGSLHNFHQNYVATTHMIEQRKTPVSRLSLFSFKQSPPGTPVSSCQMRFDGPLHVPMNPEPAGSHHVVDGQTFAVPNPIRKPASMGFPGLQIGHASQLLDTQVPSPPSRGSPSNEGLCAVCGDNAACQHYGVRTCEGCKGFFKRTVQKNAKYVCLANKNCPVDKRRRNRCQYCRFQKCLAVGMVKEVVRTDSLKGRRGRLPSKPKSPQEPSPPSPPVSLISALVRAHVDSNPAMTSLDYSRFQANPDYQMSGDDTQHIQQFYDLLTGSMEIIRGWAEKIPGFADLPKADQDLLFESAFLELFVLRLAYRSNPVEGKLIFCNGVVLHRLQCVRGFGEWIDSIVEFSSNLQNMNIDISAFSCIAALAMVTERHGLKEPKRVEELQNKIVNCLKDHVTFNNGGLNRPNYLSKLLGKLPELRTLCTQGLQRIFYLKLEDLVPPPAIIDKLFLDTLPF
Transcriptional activator Myb (Homo sapiens), sequence (P10242 whole entry, looked up): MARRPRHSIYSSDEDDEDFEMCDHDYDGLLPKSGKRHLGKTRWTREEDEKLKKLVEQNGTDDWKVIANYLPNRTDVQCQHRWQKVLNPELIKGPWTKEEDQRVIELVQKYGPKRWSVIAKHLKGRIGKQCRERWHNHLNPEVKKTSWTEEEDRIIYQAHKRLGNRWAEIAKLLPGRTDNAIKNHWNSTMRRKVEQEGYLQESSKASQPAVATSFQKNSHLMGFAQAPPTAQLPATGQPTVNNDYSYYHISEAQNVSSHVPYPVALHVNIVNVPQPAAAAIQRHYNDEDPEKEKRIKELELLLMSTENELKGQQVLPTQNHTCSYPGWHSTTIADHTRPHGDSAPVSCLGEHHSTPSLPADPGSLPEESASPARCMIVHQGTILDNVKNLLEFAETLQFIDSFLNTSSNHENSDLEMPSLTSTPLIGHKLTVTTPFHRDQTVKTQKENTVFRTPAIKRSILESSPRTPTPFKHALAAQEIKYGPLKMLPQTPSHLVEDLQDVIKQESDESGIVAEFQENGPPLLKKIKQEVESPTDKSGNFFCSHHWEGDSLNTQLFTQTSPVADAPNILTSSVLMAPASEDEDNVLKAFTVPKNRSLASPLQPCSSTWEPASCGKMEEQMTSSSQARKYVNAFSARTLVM
Cellular tumor antigen p53 (Homo sapiens), sequence (P04637 whole entry, looked up): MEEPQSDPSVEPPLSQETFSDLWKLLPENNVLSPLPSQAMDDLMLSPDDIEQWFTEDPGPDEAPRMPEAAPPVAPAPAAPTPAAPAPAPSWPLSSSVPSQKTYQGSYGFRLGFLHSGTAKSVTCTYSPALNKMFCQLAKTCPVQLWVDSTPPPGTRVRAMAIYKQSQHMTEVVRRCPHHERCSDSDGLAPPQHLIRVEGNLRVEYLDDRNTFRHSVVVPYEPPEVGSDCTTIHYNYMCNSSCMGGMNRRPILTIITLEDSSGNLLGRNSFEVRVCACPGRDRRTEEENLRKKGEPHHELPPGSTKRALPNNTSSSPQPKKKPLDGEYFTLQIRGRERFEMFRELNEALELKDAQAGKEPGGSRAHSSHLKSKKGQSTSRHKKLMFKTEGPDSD

C[C@]12CC[C@@H]3c4ccc(O)cc4CC[C@H]3[C@@H]1CC[C@H]2O
active: [11] 27.2 µM | [12] 27.7 µM and 10.4 µM and 9.47 µM | [13] 16.7 µM | [15] 25 µM
inactive: [1] | [2] | [3] | [4] | [5] | [6] | [7] | [8] | [9] | [10] | [11] | [12] | [14]

Oc1ccc2ccccc2c1
active: [10] 15.5 µM and 5.76 µM | [12] 180 µM | [15] 15.7 µM
inactive: [1] | [2] | [3] | [16] | [4] | [6] | [7] | [8] | [9] | [17] | [11] | [12] | [13] | [14]

O=C(OCCCCCCOC(=O)c1ccccc1)c1ccccc1
inactive: [1] | [18] | [2] | [3] | [5] | [6] | [7] | [8] | [9] | [17] | [10] | [11] | [12] | [13] | [14] | [15]

CCCCOC(=O)c1ccc(O)cc1
inactive: [1] | [18] | [2] | [3] | [4] | [5] | [6] | [8] | [10] | [11] | [12] | [13] | [14] | [15]
active: [18] 66.1 µM | [5] 100 µM | [6] 162 µM | [8] 100 µM | [10] 100 µM and 26.2 µM | [11] 116 µM | [19] 7.85 µM

O=C(O)Cc1cc(I)c(Oc2ccc(O)c(I)c2)c(I)c1
inactive: [1] | [18] | [2] | [3] | [4] | [6] | [8] | [9] | [17] | [11] | [12] | [19] | [13] | [14]
active: [5] 82 µM and 100 µM | [10] 70 µM [middle of 4 runs] | [11] 35.7 µM and 100 µM | [12] 25.9 µM and 26.4 µM and 9.57 µM | [15] 31.3 µM
